# BAZ2B inh = blocks human BAZ2B; Q9UIF8; AlphaScreen BAZ2B-H3K14Ac peptide displacement; Potency, µM (highest dose often 114 µM), most hits filed as inhibitors; 4.4% of 360,000 active; also: nearly all actives have a fitted effect of over 60% in size
#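 Inhibition is scored as reduced AlphaScreen emission. The BAZ2B/b-H3(5-23)K14Ac complex (50 nM each) in PBS pH 7.4, 0.01% Tween-20 meets compound (up to 110 uM) for 30 min at RT before bead addition.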
# JMJD2A Tudor inh = inhibitors of human JMJD2A Tudor domain; 4.4% of 390,000 active; O75164; AID 504339; AlphaScreen JMJD2A-Tudor / H3K4me3 peptide binding; Potency, µM (titrated, usually from 114 µM), hits mostly inhibitors; also: nearly all actives have a fitted effect of over 50% in size
# G9a inh = inhibitors of human histone lysine methyltransferase G9a; Potency, µM (highest dose often 102 µM), hits mostly inhibitors; G9a H3K9 monomethylation, AlphaScreen, 2 h; 8.8% of 350,000 active; Q96KQ7; AID 504332; also: nearly all actives have a fitted effect of over 75% in size
# Target sequence (Q96KQ7 913-1193 limits assumed): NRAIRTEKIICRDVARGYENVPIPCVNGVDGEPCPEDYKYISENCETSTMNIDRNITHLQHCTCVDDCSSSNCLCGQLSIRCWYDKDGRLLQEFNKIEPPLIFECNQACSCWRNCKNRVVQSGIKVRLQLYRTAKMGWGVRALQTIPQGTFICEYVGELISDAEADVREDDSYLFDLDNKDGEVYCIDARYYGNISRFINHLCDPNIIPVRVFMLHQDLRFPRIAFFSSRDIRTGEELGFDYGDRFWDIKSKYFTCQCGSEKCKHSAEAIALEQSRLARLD
#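 Enzyme 20 nM + cpd, 15 min RT; add b-H3K9 pep 500 nM / SAM 20 uM; 2 h RT; anti-H3K9me1 Ab 0.5 ug/mL + SA donor / anti-rabbit acceptor beads 20 ug/mL each, 10 min; AlphaScreen read.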
# Sfp inh = inhibitors of Bacillus subtilis Sfp phosphopantetheinyl transferase | Biochemical Sfp PPTase activity, qHTS | Potency, µM, most hits filed as inhibitors | 3.5% of 310,000 active | AID 1490;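 also: the enzyme is Sfp with the accession as filed and its product quenches rhodamine fluorescence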
#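 Fluorescence-quenching assay with 15 nM Sfp, 5 uM rhodamine-CoA and 12.5 uM BHQ-2-labelled ybbR peptide in pH 7.6 Hepes/MgCl2 buffer. Enzyme was pre-incubated with compound for 15 min at room temperature. Rate was taken from the 30-min fluorescence change (525/598 nm).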
# HP1b binding inh = blocks HP1-beta chromodomain binding to methylated histone tails; Potency, µM (titrated, usually from 114 µM), most hits filed as inhibitors; P83916; 0.56% of 390,000 active; AlphaScreen HP1-beta / biotin-H3K9me3 peptide binding; also: nearly all actives have a fitted effect of over 70% in size
# Target sequence (P83916 whole entry, looked up): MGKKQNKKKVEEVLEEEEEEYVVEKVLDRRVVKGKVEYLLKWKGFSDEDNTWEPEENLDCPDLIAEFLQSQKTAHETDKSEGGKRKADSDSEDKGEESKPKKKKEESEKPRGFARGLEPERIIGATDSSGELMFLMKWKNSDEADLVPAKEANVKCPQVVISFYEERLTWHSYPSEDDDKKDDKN
#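 HP1-beta protein (50 nM final) preincubated 30 min at room temperature with biotinylated H3(1-18)K9me3 peptide (50 nM) in PBS pH 7.4, 0.01% Tween-20, then compound added for 30 min. AlphaScreen streptavidin donor/nickel chelate acceptor beads (10 ug/mL final), 30 min dark, luminescence read.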
# Hits are given with their value; 0 = inactive; ? = inconclusive; - = no result shown; ! = not confirmed by another sample; [ ] = remark or other dose. The list is not random: actives were taken first. Their share in the collection is about 12%. Calls follow the shape of the dose curve; as a rule, active = well fitted curve in the direction sought with a large enough effect; inconclusive = small, poorly fitted or top-dose-only effect, or another doubt; inactive = no such curve, though single readings can be large; an effect the other way counts as inactive or inconclusive.
SMILES,BAZ2B inh,JMJD2A Tudor inh,G9a inh,Sfp inh,HP1b binding inh
O=C(COc1ccc(Br)cc1Cl)Nc1ncn[nH]1,0,0,0,-,0
O=C(Nc1cccc(NC(=O)c2cncc(Br)c2)c1)c1cncc(Br)c1,0,0,45µM,0,0
CC(/C=C\c1ccccc1)=C/C(=O)O,0,0,0,0,0
CCOC(=O)c1[nH]c2ccc(C)cc2c1N,0,?,1.78µM,17.8µM,0
CCCCC(CC(O)COCCC)C(=O)NN (stereo not given),0,0,0,0,0
COc1ccc(N=C2SC(C(N)=O)CC(=O)N2Cc2ccc3c(c2)OCO3)cc1 (stereo not given),79µM,79µM,0,0,0
O=C(N/N=C/c1ccc(OC(=O)c2ccc(Br)cc2)cc1)c1ccncc1,0,?,0,0,0
Cc1ccc(/C=C/C(=O)O)cc1S(=O)(=O)N(CCO)CCO,0,0,?,0,0
Clc1ccccc1CNCC1CCCO1 (stereo not given),0,0,0,0,0
Cn1c(SCc2cccc(Br)c2)nnc1-c1ccccn1,?,0,0[12.7 µM],0,0
CC(=O)c1ccc(OCCCC(=O)Nc2cc(S(=O)(=O)N3CCCCC3)ccc2C)cc1,0,0,35µM,-,0
CCOC(=O)C1CCN(CCC(=O)Nc2ccc(OC)cc2)CC1,0,0,0,-,0
Cc1nnc(N2C(=O)C(O)=C(C(=O)c3ccco3)C2c2cccc([N+](=O)[O-])c2)s1 (stereo not given),0,0,0,0,0
COC1=C(c2ccccc2)C(=O)c2ccccc2C1=O,45µM,?,20µM,0,?
COc1ccc2c(c1)C(C1=C(O)CC(C)(C)CC1=O)C1=C(CC(C)(C)CC1=O)O2 (stereo not given),0,0,0,0,0
COc1ccccc1CNC(=O)c1ccc(-c2ccccc2C(F)(F)F)o1,0,0,?,0,0
CCOC(=O)C1=C(O)/C(=C\c2ccc(CNC(=O)C(=O)Nc3ccc(C)c(C)c3)o2)N=C1C,0,-,44.7µM,0,-
O=C1NC(=S)S/C1=C/c1ccc(OC(=O)c2ccco2)cc1,79µM,?,0,0,0
CCOc1cc2nc(-c3ccc(OC)c(OC)c3)nc(N3CCOCC3)c2cc1OC,56µM,0,0[2.33 µM],0,0
O=C(CCN1C(=O)C2CC=C(Cl)CC2C1=O)NCc1ccccc1 (stereo not given),0,0,18µM,0,0
C#Cc1ccc(CN2CCC(N3CCC(C(=O)NCc4ccccn4)CC3)CC2)cc1,0,0,-,0,0
Cc1[nH][nH]c(=O)c1C(c1ccc(-c2ccc(Cl)cc2Cl)o1)c1c(C)[nH][nH]c1=O,?,-,7.08µM,50.1µM,-
Cc1nnc(NC(=O)c2sc3nc(-c4cccs4)cc(C(F)(F)F)c3c2N)s1,0,0,0,0,0
CC(=O)c1c(C)[nH]c(C(=O)NNC(=O)COc2cc(C)cc(C)c2)c1C,0,0,50µM,-,0
CC1(C)Cc2ccccc2C(CSc2ccccc2C(=O)O)=N1,50µM,56µM,-,0,0
SMILES,BAZ2B inh,JMJD2A Tudor inh,G9a inh,Sfp inh,HP1b binding inh
Cc1cccc(S(=O)(=O)NNC(=O)c2sc(C)nc2C)c1,0,10µM,?,0,0
CCn1c(CCCOc2ccc(Cl)cc2Cl)n[nH]c1=S,0,0,?,0,0
COC(=O)c1ccccc1NC(=O)C1CCN(c2ncnc3c2nc2n3CCCCC2)CC1,0,0,0,0,0
Cn1c(=O)n(C)c2cc(N3CCOCC3)c(NS(=O)(=O)c3ccc(Br)cc3)cc21,50.1µM,0,?,-,0
CC1CCN(S(=O)(=O)c2ccc(NC(=O)C3CCCCC3C(=O)O)cc2)CC1 (stereo not given),-,0,-,-,0
CCCn1c(=S)[nH]c2cc(C(=O)NCC3CCCO3)ccc2c1=O (stereo not given),0,0,10µM,0,0
O=C(NCCCN1CCOCC1)c1ccc2c(c1)N(Cc1ccc(F)cc1)CCS2,?,?,45µM,0,0
COCCN1C(=O)c2oc3ccc(C)cc3c(=O)c2C12C(=O)N(C)c1ccccc12 (stereo not given),0,0,0,-,0
O=C(NN1C(=O)/C(=C/c2ccc(O)cc2)SC1=S)c1ccccc1O,39.8µM,50.1µM,?,0,?
CC(CC(=O)Nc1ccc(F)cc1)S(=O)(=O)c1cc2c3c(c1)CCN3C(=O)CC2 (stereo not given),0,0,0,-,0
CCCCn1c(C)cc2c(c1=O)C1O[C@](CCCC)(Cc3cc(C#N)ccc31)O2,0[22.9 µM],-,-,0,-
CCOc1ccccc1NC(=O)CC1(CC(=O)N2CCOCC2)CCCC1,?,0,0[0.501 µM],-,0
O=C(Nc1ccc(N2CCCC2)cc1)c1ccc2ccccc2c1,0,0,6.3µM,0,0
CC1=NN(c2ccc(C)cc2)C(=O)/C1=C\c1ccc(Br)s1,0,0,?,0,?
